# Most compounds without a hit are left out; they make up all but 32% or so of the library.
# PostGolgi yeast: growth inhibition of a yeast mutant, post-Golgi transport screen | post-Golgi transport phenotypic cell assay | inhibition, % at 10 µM | hit rate 0.9% among 98,000 | AID 739;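 note: yeast cells grown in 1536-well plates; yeast grown about 18 h at 30C before absorbance read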
# CYP2C19 act: increases human CYP2C19 enzyme activity; activation factor at 5 µM; P33261; 96,000 tested, under 10 active; recombinant CYP2C19, luciferin-H EGE luminescence; active compounds read high; 0 = fully inhibited enzyme, 1 = untreated enzyme; AID 1025;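 active = activation factor of at least 2 at 5 µM in the primary screen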;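 note: 0 = wells with 2.5 mM tranylcypromine and 1 = vehicle-only wells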
# Target sequence (P33261 whole entry, looked up): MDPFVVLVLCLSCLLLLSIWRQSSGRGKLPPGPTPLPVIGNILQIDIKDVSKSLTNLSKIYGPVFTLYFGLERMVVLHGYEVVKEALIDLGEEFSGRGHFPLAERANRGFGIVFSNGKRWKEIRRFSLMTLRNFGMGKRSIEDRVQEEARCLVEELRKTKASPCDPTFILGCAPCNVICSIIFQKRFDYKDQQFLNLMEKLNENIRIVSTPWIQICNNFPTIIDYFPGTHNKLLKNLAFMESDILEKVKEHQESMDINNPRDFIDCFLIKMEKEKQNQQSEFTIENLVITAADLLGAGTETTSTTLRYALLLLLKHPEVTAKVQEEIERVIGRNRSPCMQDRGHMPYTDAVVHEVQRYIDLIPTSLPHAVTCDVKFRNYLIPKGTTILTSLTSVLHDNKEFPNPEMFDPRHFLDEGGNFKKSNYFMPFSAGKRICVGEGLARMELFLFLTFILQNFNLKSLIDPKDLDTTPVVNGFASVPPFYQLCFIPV
# CYP2C9 inh: human CYP2C9 inhibition; hit rate 20% among 96,000; CYP2C9 Supersomes, luciferin-H conversion, luminescence; inhibition, % at 5 µM;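 active = blocking of liver enzyme CYP2C9 beyond about 50% at 5 µM, limit read from the data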
# CYP2C19 inh: blocks human cytochrome P450 2C19 | P33261 | CYP2C19 Supersomes, luciferin-H EGE luminescence, 30 min | inhibition, % at 5 µM | hit rate 21% among 96,000;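 active = CYP2C19 inhibition above a set limit at 5 µM in the primary screen, cut at about 50% in these data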;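 note: plate controls were negative control wells for no effect and 2.5 mM tranylcypromine positive control for full effect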
# PostGolgi ctrl: growth of the yeast control strain, post-Golgi counter-screen; efflux-deficient yeast background strain, growth absorbance A615, 16 h; inhibition, % at 10 µM; hit rate 5% among 98,000
# CYP2C9 activ: increases human cytochrome P450 2C9 activity; P11712; recombinant CYP2C9, luciferin-H conversion, luminescence; active compounds read high; factor 1 = untreated enzyme, 0 = blocked; activation factor at 5 µM; hit rate 1.4% among 96,000; AID 1024;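 active = activation factor of 2 or more for CYP2C9 at a 5 µM dose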;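 note: 0 = sulfaphenazole-blocked wells and 1 = vehicle-only wells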
# * = called active by the depositor; / = no result shown. Cut-off read from the data, not from the text of the source, unless noted: active = inhibition above about 30%; inactive = the rest.
SMILES,PostGolgi yeast,CYP2C19 act,CYP2C9 inh,CYP2C19 inh,PostGolgi ctrl,CYP2C9 activ
COc1cccc(N2CCN(C3CC(=O)N(c4cccc(Cl)c4)C3=O)CC2)c1 (centres undefined),1,0.9,39,8,17,0.6
COc1ccc(-c2nnn(CC(=O)N(C3CCCC3)C(C)C(=O)NC3CCCC3)n2)cc1OC (centres undefined),-13,0.2,59*,81*,2,0.4
COC(=O)c1ccc(CSc2nnc(N)s2)cc1,/,0.3,26,74*,/,0.7
CCCCn1nnnc1NCc1ccc(N2CCCC2)cc1,9,0.6,71*,38,-4,0.3
O=C(/C=C/c1ccc(Cl)cc1Cl)c1nc2ccccc2[nH]1,-3,0.9,-6,11,29,1.1
CCOCCCNC(=O)C(NC(=O)CNC(=O)c1ccccc1)c1ccccc1 (centres undefined),10,1,-25,-2,0,1.3
COc1ccc(NC(=O)CSc2nnc(Cn3c(=O)sc4ccccc43)n2C)c(OC)c1,8,/,/,/,2,/
Cc1noc(/C=C/N(C)C)c1S(=O)(=O)N1CCN(c2ccccc2)CC1,0,1.1,18,-7,3,0.8
O=C(CSc1ncnc2c1oc1ccccc12)NC1CCCCC1,-4,0.3,72*,72*,-5,0.3
O=C(/C=C/c1ccc2c(c1)OCO2)Nc1nc(-c2ccccc2)cs1,-8,0.4,74*,59*,21,0.3
O=C(Nc1ccc(Cl)cc1)Nc1ccccc1C(=O)NCc1ccco1,-6,0.9,53*,6,10,0.5
O=Nc1c(O)n(Cc2ccc(Cl)c(Cl)c2)c2ccccc12,22,0.5,62*,51*,59*,0.4
CC(=O)Nc1ccc(OCC(O)CN2CCN(c3cc(Cl)ccc3C)CC2)cc1 (centres undefined),9,0.2,61*,84*,4,0.4
Cc1cc(C)n(CC(O)CN(c2ccccc2)S(=O)(=O)c2ccccc2)n1 (centres undefined),-2,0.9,18,13,-6,0.8
O=C(CSCCO)Nc1ccc(C2CCCCC2)cc1,2,0.9,-8,10,22,1.1
COc1ccc(CCNC(=O)c2ccc(Cl)cc2Cl)cc1,-3,0.1,6,89*,-1,0.9
O=C(NC1CCCCC1)C12CC3CC(C1)CC(n1cncn1)(C3)C2,1,1.1,0,-5,0,1
CCN(CC)C(=O)CSC(=Nc1ccccc1F)NC#N,3,0.6,36,44,-4,0.6
O=C(O)Cn1ncc2c1-c1ccoc1CC2,-2,1.2,-6,-19,5,1.1
CCn1c(SCC(=O)NC(C)(C)C)nnc1-c1ccccn1,-5,0.3,23,73*,7,0.8
Cc1cc(C)nc(SCC(=O)Nc2ncc3c(n2)CCCC3=O)n1,6,1.1,-18,-10,2,1.2
[O-][n+]1c2ccc3nonc3c2nn1-c1ccccc1Cl,-2,0.6,20,43,20,0.8
CCCn1c(Sc2nnnn2-c2ccccc2)n[nH]c1=O,-6,0.9,17,13,-8,0.8
COc1ccc(-c2nc(C(N)=O)c3[nH]c(=O)n(-c4cccc(C)c4)c3n2)c(OC)c1,0,1.1,18,-7,9,0.8
CCN1CCN(c2cc(C)c3cc(NC(=O)c4cccnc4Cl)ccc3n2)CC1,19,0.7,10,32,11,0.9
SMILES,PostGolgi yeast,CYP2C19 act,CYP2C9 inh,CYP2C19 inh,PostGolgi ctrl,CYP2C9 activ
COc1cccc(OC)c1OCCOc1ccccc1OC(C)C,1,0.2,-89,82*,22,1.9
O=C(Nc1nc2ccccc2s1)c1cnccn1,-5,0.3,29,65*,12,0.7
COc1ccc(C(=O)N2CC3(C)CC2CC(C)(C)C3)cc1 (centres undefined),14,0.9,-9,15,-7,1.1
Cc1ccc(-n2nnc3c(SCC(=O)NCC4CCCO4)ncnc32)cc1 (centres undefined),-6,0.6,64*,45,14,0.4
Cn1c(SCc2ccccc2Cl)nc2ccccc21,-9,0.3,-28,73*,6,1.3
Cc1cccc(C)c1N1C(=O)CC(N(O)c2ccccc2)C1=O (centres undefined),1,0,30,97*,3,0.7

# Assay outcomes: PubChem BioAssay, several laboratories
